Screens: PubChem, several laboratories
Only some compounds are listed: those with a hit (about 1.3% of all), similar ones and a draw of the others.
BJeLR viability = kills HRASV12-expressing BJeLR cells; BJeLR (HRASV12) viability, CellTiter-Glo ATP luminescence, 48 h; actives 0.17% (n = 300,000); inhibition, % (concentration not given with the values); in the data active means inhibition above about 50%
Sa RN4220 lethal = S. aureus RN4220 growth inhibition | AID 1259311 | actives 0.33% (n = 330,000) | OD600, 16 h | inhibition, % (test concentration not listed); in the data active means inhibition above about 85%;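 further: plate controls were untreated cells for no effect and reference antibiotic for full effect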
ugtP null kill = growth inhibition of S. aureus ugtP deletion strain. growth inhibition, % (no concentration beside the values). actives 0.54% (n = 330,000). S. aureus RN4220 ugtP deletion, OD600 growth, 16 h; in the data active means growth inhibition above about 68%;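 further: plate controls were untreated wells for no effect and antibiotic for full effect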
PfHsp40 rescue = compounds rescuing yeast from Plasmodium falciparum HSP40 toxicity. S. cerevisiae expressing PfHsp40, growth rescue, ATP luminescence. growth rescue, % at 12.5 µM. actives 0.68% (n = 340,000). AID 504582; in the data active means growth rescue above about 28%, passing the limit was not always enough;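 further: yeast W303a lacking pdr1 and pdr3 grown in galactose medium; growth measured after three days at 30 °C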
3CLpro inhibitor = SARS-CoV 3CLpro protease inhibition | P0C6X7 | recombinant SARS-CoV 3CLpro, quenched FRET peptide cleavage | inhibition, % at 6 µM | actives 0.14% (n = 290,000); in the data active means inhibition above about 12%
An asterisk follows results filed as active; · = no result shown; ! = repeats disagree.

SMILES	BJeLR viability	Sa RN4220 lethal	ugtP null kill	PfHsp40 rescue	3CLpro inhibitor
CCOC(=O)c1cn(CC)c2ccc(Br)cc2c1=O	2	4	-2	0	-6
O=C(N/N=C\c1cccc(Cl)c1)c1n[nH]c2c1CCCC2	16	·	·	0	2
CCCCCCCCCCOC(=O)Cn1c(COc2ccccc2)[n+](C)c2ccccc21	5	·	·	336*	-1
O=C(CSc1nc2c(sc3ccccc32)c(=O)n1CCCN1CCCC1)NCC1CCCO1 (stereo unspecified)	5	5	-10	1	1
CCN(CC)c1ccc(/C=N/NC(=O)c2cccc(S(=O)(=O)Nc3ccccc3OC)c2)c(O)c1	60*	·	·	105*	4
Cc1cc(C)c(NC(=O)C(=O)NCc2ccco2)c(C)c1	9	4	1	-2	5
COc1ccccc1NS(=O)(=O)c1ccc(N/N=C/c2ccccc2OCC(=O)O)c([N+](=O)[O-])c1	3	·	·	1	5
CCn1nc(C)cc1C(=O)Sc1ccc(Cl)cc1Cl	-4	24	96*	-3	3
O=C(NNC(=O)c1cccc2ccccc12)c1ccccc1O	3	26	12	29*	0
O=c1c2ccccc2sn1-c1ccccc1	-3	84	94*	-1	-4
CC[C@H](C)[C@H](NC(=O)OCc1ccccc1)C(=O)OCC(=O)Nc1ccc(N2CCOCC2)cc1	-9	-1	10	2	·
Cc1ccc(-n2nnnc2SC(C(=O)c2c[nH]c3ccccc23)c2ccccc2)cc1 (stereo unspecified)	12	65	90*	-2	2
CC(C)Sc1cc(N2CCOCC2)nc(-c2ccc(Cl)cc2)n1	-5	6	2	-1	-3
Cn1nc(C(F)(F)F)c(-c2ccc(F)cc2)c1NC(=O)Nc1ccc(F)cc1	4	-7	-32	1	4
C[C@@]12C(=O)Nc3ccc(F)cc3C(=O)N1[C@H]1c3cc(Cl)ccc3OC[C@@H]1[C@@H]2c1ccccc1	·	·	·	1	·
O=C(O)c1ccccc1NS(=O)(=O)c1ccc(NN=Cc2cccc(Cl)c2)c([N+](=O)[O-])c1	·	-11	90*	3	·
CC1CCc2c(sc(NC(=O)CSc3ncn[nH]3)c2C#N)C1 (stereo unspecified)	-4	0	4	1	4
COc1ccc(CN2CCCCC2C)cc1C (stereo unspecified)	6	-16	-5	0	1
O=C(c1ccc(CS(=O)Cc2ccc(Cl)cc2)o1)N1CCN(c2ccc(F)cc2)CC1 (stereo unspecified)	-8	-4	90*	-1	3
CC(=O)c1cc2ccc(O)cc2oc1=O	5	·	·	0	1
Cc1cc2ncn(N=Cc3ccc([N+](=O)[O-])o3)c2cc1C	·	100*	101*	·	·
CS(=O)(=O)N(Cc1ccc(C(=O)Nc2ccccc2Sc2ccccc2)cc1)c1ccccc1	1	-8	18	1	13*
CCOC(=O)c1ccc(NC(=S)N2CCN(CCN=CC3=C(O)CC(c4ccccc4)CC3=O)CC2)cc1 (stereo unspecified)	-11	6	-2	·	-2
Cc1ccccc1NS(=O)(=O)c1nnc(NC(=O)c2ccc(Cl)cc2)s1	5	25	17	0	7
O=C(COc1c(F)c(F)c(C(F)(F)F)c(F)c1F)Nc1ccc(N2CCOCC2)c(Cl)c1	2	-7	-32	30*	2
SMILES	BJeLR viability	Sa RN4220 lethal	ugtP null kill	PfHsp40 rescue	3CLpro inhibitor
C/C=C(/C)C(=O)Nc1cccc(C2=NOC3(C2)C[C@H](C(N)=O)N(C(=O)c2ccccc2)C3)c1 (stereo partly specified)	7	·	·	0	·
O=C(C1CCN(c2nc3nonc3nc2N2CCCCC2)CC1)N1CCOCC1	-5	3	1	-1	-3
Nc1cc2nc3ccccc3oc-2cc1=O	·	38	31	376*	-1
O=C(COc1ccccc1)Nc1ccc(S(=O)(=O)N2CCCCCC2)cc1	3	3	1	8	-4
Cc1ccc(S(=O)(=O)N2CCCC(C(=O)N3CCN(c4ccccc4)CC3)C2)cc1 (stereo unspecified)	-7	3	10	74*	-4
CC(=O)c1ccc(S(=O)(=O)N2CCC(NC(=O)Nc3cccc(F)c3)CC2)cc1	3	9	5	5	0
O=C(c1ccc(O)c(Br)c1)c1cc(Br)ccc1O	·	77	84*	8	·
Cc1c(Cl)cccc1NC(=S)N(Cc1cccnc1)Cc1ccccc1Cl	3	-4	16	35*	-2
